From the supplement of paper PMC11417369
The full ranking holds about 25,000 sequences; the median of “ln(normalized median fluorescence intensity)” is about 6.7, and the highest 2% start at about 10. This excerpt belongs to a sample that is enriched for the highest values.

system: PfHDP1 homeodomain (GST-tagged); assay: gcPBM binding intensity (ln(normalized median fluorescence intensity)); higher = stronger DNA binding
Outline: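 Probes on an Agilent 4 × 180k array were primer-extended, double-stranded and 36 bp long, taken from intergenic genomic regions, with negative controls added. GST-tagged P. falciparum DNA-binding domains from E. coli, about 25 μg on average, were applied to the array for 1 h in 1× PBS containing 1% milk, 0.2 mg/ml BSA, 0.5% salmon testes DNA and 0.03% Triton X-100. Binding intensity, obtained after Alexa488 anti-GST antibody detection and a 488 nm scan, is the highest Masliner-normalised natural-log median intensity across replicate spots of either probe orientation.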

Row | Sequence | gcPBM binding intensity (ln)
1 | ATGCATCATTTATTTGCACACCTATTATATACTTTT [CACACA_site2097] | 10.1
2 | GATGATTCAATTTATGCACACTAAAAATTAATTATA [CACACA_site4308] | 10.1
3 | AGACACGTATACGATGCACACGTATGCTTTATATAT [CACACA_site9363] | 8.32
4 | ATAATACATATAGAAGGTACACTATTATTTTCCTGA [XGTACX_site903] | 6.13
5 | ATTATGCACAGACACACACACACACTACTAAAAAAT [CACACA_site7252] | 11.1
6 | TAATTTCTTATGTAGTGTACAAATAATATATGATAT [XGTACX_site597] | 6.39
7 | AAGAAAAACAATGAGATAAAGAAGAGAAAATATGTC [TGCATGCA_negctrl_site415] | 6.88
8 | TTTAAAACCCTAAAAAAAAAAAAAAAAAAAAAAAAA [CACACA_negctrl_site1212] | 6.26
9 | TATATATATATGTGCACACATAAAGATATTATTTTT [CACACA_site3733] | 10.1
10 | TATATACATATATGCACACAAAAAAATATATATTTT [CACACA_site1729] | 10.1
11 | CTTACACCCATATATACACACATGTATATTTTATAT [CACACA_site4462] | 7.24
12 | AATTTATTTTTAAAAAGTACATACTTAAGAAAACGA [XGTACX_site3660] | 6.85
13 | TTTTTTTTTTTTTTGGTGCGATCTTTTAAATGATCC | 6.48
14 | TATTCTAATTTTTAAACACACAAATATAAATAAGTA [CACACA_site3149] | 6.35
15 | TTACACATGTATTTGGTGCATGTTGTTAACAAAATA | 9.83
16 | TATGTGTATTTATTTGCATGTTGGTTGTATTTTTTC [TGCATGCA_site479] | 6.94
17 | TTTATTTTTGAAGTTGCACACACAAAAATAAAAAGT [CACACA_site8030] | 8.92
18 | TAAATTAAAAAAAAAAACAAAAAAAAAGCAACAAAA [CACACA_negctrl_site1318] | 6.62
19 | TTTATTTATTATTAAAGTACTAAAATATATTATTAT [XGTACX_site4887] | 6.24
20 | ATATATTTATATATTGCACACAAAAAAAAAAAAAAA [CACACA_site8468] | 10.5

Row | Sequence | gcPBM binding intensity (ln)
21 | CAATATATTATATGGGTGCAAACCACATATAAATAA | 8.55
22 | ATAATTAGTTCAATTTTTTTTTTTTTTTTTTTTTTT [CACACA_negctrl_site1371] | 6.91
23 | AAAAAAAAAAAAAAAAGTACACATCATTTTATGAAA [XGTACX_site1402] | 6.41
24 | TTACAATAAATTATAGTGCAATATTTTATTTAATAT | 10.6
25 | AATAATGTATAATGATGTACAAAAAAGGAAGACATA [XGTACX_site2474] | 7.43
26 | GACTCATTAAGGATTATTCCTAATGATCAAAAGAAC [CACACA_negctrl_site515] | 6.54
27 | TATATATTAAACTTTGCACACATAATTTAACTACAA [CACACA_site3440] | 10.7
28 | AATAATTTTTTAAACACACACACATATATATATATA [CACACA_site95] | 9.08
29 | ATTGAAAAACCGTTTAGTACATATCATCACGTTTGT [XGTACX_site1295] | 6.04
30 | ATTTTATTTTTGTGCACACTGATAAATTGAAAAGAG [CACACA_site2948] | 11.1
31 | TAGAAGCATCATTTTACACACATGCAAATGTAAACT [CACACA_site6973] | 6.66
32 | CACATATATATGTGTGCATGTTGTATTATATATTTA [TGCATGCA_site632] | 8.72
33 | AAATTAATATTATGTGCATGCACAAAGAGGAACGAC [TGCATGCA_site754] | 11.8
34 | ATATATTTTTTAAACACACACATAAATATTTGTGTA [CACACA_site2879] | 6.8
35 | AAATACTGTACAAAGGTGCATAAAAAGTGGGGCATA | 9.07
36 | ACACAAAACAAAAAGGTGCTGTATAAATGGGTGTAT [GTGCAC_site9905] | 7
37 | GAGAAATGGAGACACACACACATATTATATATATAT [CACACA_site1532] | 8.68
38 | TTTTAATTGTTTATTTGTACATATGTTTAATTATAT [XGTACX_site571] | 6.79
39 | TAATATATCTATAATACACACTATTCTAATCACATA [CACACA_site6731] | 6.49
40 | AAAAAAAAAGTATATATATATTTAAGGAATTCTCTC [GTGCAC_negctrl_site454] | 6.33

Row | Sequence | gcPBM binding intensity (ln)
41 | ATATATATATTAAAGGTGCACAAATAAATATATACA [GTGCAC_site9532] | 9.88
42 | AAGGAGAAATATTGCACACGTGCAAAATGGTATGAG [CACACA_site259] | 10.8
43 | AATATAAACAGACACACACACATATAGATTTATATT [CACACA_site7382] | 6.8
44 | ACATTAAAAAATTGTTTGCACTATATAAAATATTAA [GTGCAC_site9728] | 8.82
45 | TACCCTTGCATGTAGGTGCAATTTTTTTTTTTTTTT | 9.32
46 | TTTTTAGTTAATTAAACACACAAAAAAAAAAATAAA [CACACA_site3930] | 6.4
47 | TTTTTTCATATAAATACATGCACACAAAAATATCAA [TGCATGCA_site602] | 8.53
48 | TCACTATAATAATTTACACACATTTTAAGAAAATGT [CACACA_site3530] | 6.61
49 | ATTTAACAACTTCAAACACACAATATAGATTTATAT [CACACA_site7067] | 6.6
50 | TTGTTCGATATATGCACACAGTTTTGTTATTTTTCC [CACACA_site4972] | 9.91
51 | TGTAATAATTATTGCACGCACACAAAAACCTATAGA [CACACA_site2932] | 10.2
52 | AAAATATAAAATAATGCACACATAAACAAAAAATCA [CACACA_site8382] | 10.5
53 | AAATATCTACATATTTGTACATATTTATACATATTT [XGTACX_site6300] | 6.12
54 | TATAAATTTGTTGTTGCATGCAGTATACCAAAAAAA [TGCATGCA_site445] | 7.18
55 | TAAATTATATTATGCACACTTAAAAATATATTTAAC [CACACA_site3512] | 9.29
56 | AAAATAATCTTATGCACACCAAAAATTTATATAATC [CACACA_site1235] | 10.6
57 | TATTTTGTATTCATTTGTCACATATAATAGATAGGA [TGCATGCA_negctrl_site9] | 6.82
58 | TATATAATATAATGTAGTACATGTTTTATTTTTTAC [XGTACX_site7735] | 6.4
